PubChem BioAssay (NCATS)
Records with an inconclusive call do not appear. A call without a number means that no potency is given here. Active and inactive are the calls of the source. Calls come from the whole dose curve; as a rule, active = well fitted curve in the direction sought with a large enough effect; inconclusive = small, poorly fitted or top-dose-only effect, or another doubt; inactive = no such curve, though single readings can be large; an effect the other way counts as inactive or inconclusive.

assay: qHTS for differential inhibitors of proliferation of Plasmodium falciparum line 3D7 (AID 1876); note: potency is the fitted concentration of half-maximal effect; conditions: P. falciparum 3D7 proliferation inhibition; series mostly up to 28.7 µM

| SMILES | Potency |
| --- | --- |
| Nc1nc(N)c2nc(CNc3ccc(C(=O)NC(CCC(=O)O)C(=O)O)cc3)cnc2n1 (centres undefined) | inactive |
| COc1cc2ncnc(Nc3cccc(Cl)c3)c2cc1OC | 2.51 µM (active) |
| NC(=O)c1cccc(N)c1 | inactive |

assay: qHTS for differential inhibitors of proliferation of Plasmodium falciparum line D10 (AID 1877); conditions: series mostly up to 28.7 µM;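 note: parasites grown with compound for 72 h before DNA staining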; note: potency is the fitted concentration of half-maximal effect

| SMILES | Potency |
| --- | --- |
| COc1cc2ncnc(Nc3cccc(Cl)c3)c2cc1OC | 5.62 µM (active) |
| NC(=O)c1cccc(N)c1 | inactive |
| Cc1ccc(S(=O)(=O)N[C@@H](Cc2ccccc2)C(=O)CCl)cc1 | inactive |

assay: qHTS for differential inhibitors of proliferation of Plasmodium falciparum line Dd2 (AID 1882); conditions: Potency: Plasmodium falciparum Dd2 proliferation inhibition; series mostly up to 28.7 µM;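 note: compound exposure of 72 h on infected erythrocytes; nearly all actives have a fitted effect of over 65% in size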
How it was run: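 SYBR Green I DNA fluorescence read-out, ex 485/em 535 nm. Signals were normalized to 0.29 uM artemisinin and DMSO wells, then corrected using vehicle-only plates flanking each stack. Parasite growth ran 72 h in erythrocytes before lysis.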

| SMILES | Potency |
| --- | --- |
| Nc1nc(N)c2nc(CNc3ccc(C(=O)NC(CCC(=O)O)C(=O)O)cc3)cnc2n1 (centres undefined) | inactive |
| NC(=O)c1cccc(N)c1 | inactive |
| CC(C)(C)NC(=O)[C@H]1CC[C@H]2[C@@H]3CC[C@H]4NC(=O)C=C[C@]4(C)[C@H]3CC[C@]12C | inactive |
